Assay outcomes as filed in PubChem.
Shown are actives, neighbours in structure and some others; about 2.1% of the full set was active somewhere.
aSyn rescue: qHTS of alpha-syn Inhibitors | Yeast expressing alpha-synuclein, growth rescue, BacTiter-Glo, 24 h | Potency, µM (highest dose often 46.1 µM), for the others: at the top dose growth rescue (activation), usual class: activators | actives 0.14% (n = 370,000); also: % of control where 0% means no effect; nearly all actives have a fitted effect of over 65% in size
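Rescue of yeast growth: cells expressing toxic alpha-synuclein, induced in galactose at OD600 0.02, incubated with compound 24 h at 30 C. ATP luminescence quantified growth; inhibitors of toxicity appear as activators.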
TSG101-PTAP inh: qHTS Assay for Iinhibitors of HIV-1 Budding by Blocking the Interaction of PTAP/TSG101 | Tumor susceptibility gene 101 protein (Homo sapiens), Q99816 | Fluorescence polarization, FITC-PTAP peptide / Tsg101 binding | Potency, µM (top dose mostly 115 µM), without a hit: at the highest dose activity change, negative = inhibition, actives largely listed as inhibitors | 340,000 tested, under 10 active | AID 493005, 2010; active = well fitted inhibition curve with a large enough effect in the main read-out, with a control signal flat, not every such curve was filed as active; inconclusive = small, poorly fitted or top-dose-only effect, or effect the other way, or a change in a side signal; inactive = no such curve, though single readings can be large or run the other way; also: % of control where 0% means no effect
Target sequence (Q99816 whole entry, looked up): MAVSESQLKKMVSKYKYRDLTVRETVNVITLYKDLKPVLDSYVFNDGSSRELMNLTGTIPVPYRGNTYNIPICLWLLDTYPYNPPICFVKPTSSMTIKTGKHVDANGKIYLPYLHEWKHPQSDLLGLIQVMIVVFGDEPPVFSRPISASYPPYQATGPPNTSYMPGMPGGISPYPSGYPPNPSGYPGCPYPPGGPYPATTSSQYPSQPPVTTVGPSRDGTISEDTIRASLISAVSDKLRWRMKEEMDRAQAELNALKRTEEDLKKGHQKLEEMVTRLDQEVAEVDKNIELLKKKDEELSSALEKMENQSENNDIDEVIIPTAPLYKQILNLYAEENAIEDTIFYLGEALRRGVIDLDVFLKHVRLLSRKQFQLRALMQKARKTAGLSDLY
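Compounds were pin-transferred onto Tsg101 binding domain (10 uM final) in HEPES pH 7.5 buffer, then FITC-PTAP peptide was added at 50 nM final. After 20 min at RT, polarization reported peptide displacement across a qHTS concentration series.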
Abeta rescue: qHTS for compounds that reverse cellular toxicity of Amyloid beta (A-beta) peptide in yeast: Primary Screen; yeast expressing A-beta42, growth rescue, OD600, 48 h; response scale: 0% DMSO, 100% iron-clioquinol control; Potency, µM (series often up to 46.1 µM), usual class: activators; actives 0.063% (n = 410,000); also: nearly all actives have a fitted effect of over 55% in size
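Growth rescue measured by 600 nm absorbance after 48 h yeast culture at 30 C with compound. Values normalized between DMSO and an equimolar ferric chloride plus clioquinol control.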
FUS yeast rescue: qHTS for Suppressors of FUS Proteinopathy: Primary screen using FUS-linked yeast assay; S. cerevisiae FUS-expressing, growth rescue, OD600, 24 h; actives 0.24% (n = 390,000); AID 1347120, 2019; Potency, µM (series often up to 76.6 µM), hits mostly activators;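 also: plate controls were DMSO vehicle for no effect and reference control for full effect; nearly all actives have a fitted effect of over 55% in size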
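Compound concentration series was pinned onto galactose-induced FUS-expressing yeast seeded at OD 0.005. Plates sat 24hr at 30C; absorbance at 600 nm gave growth. DMSO served as background control.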
TDP-43 yeast inh: qHTS of TDP-43 Inhibitors | TDP-43 expressing yeast growth rescue, BacTiter-Glo, 24 h | Potency, µM (titrated, usually from 46.1 µM), inactives show at the highest dose growth rescue (activation), actives largely listed as activators | actives 1.8% (n = 410,000); also: % of control where 0% means no effect; nearly all actives have a fitted effect of over 50% in size
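In this qHTS, compounds that restore growth of yeast expressing TDP-43 appear as activators. Cells (OD600=0.02, galactose medium, raffinose-pregrown) are incubated with compound 24 hr at 30 deg C and growth is quantified by BacTiter-Glo.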
Starred values were filed as active, the others as inactive; i = inactive; ? = inconclusive; / = no result shown; [ ] = remark or other dose. Unless noted, calls follow the shape of the dose curve; as a rule, active = well fitted curve in the direction sought with a large enough effect; inconclusive = small, poorly fitted or top-dose-only effect, or another doubt; inactive = no such curve, though single readings can be large; an effect the other way counts as inactive or inconclusive. Potency is read from the fitted curve at half-maximal effect.

SMILES | aSyn rescue | TSG101-PTAP inh | Abeta rescue | FUS yeast rescue | TDP-43 yeast inh
CCn1c(SCc2ccccc2C)nc(=O)c2c(C(=O)OC)cc(C3CC3)nc21 | / | / | i | ? | -14%
COc1ccc(Nc2ncnc3sc4c(c23)CCCC4)cc1 | -7% | / | i | i | 20µM*
CN(C(=O)COc1ccc(Cl)cc1Br)C1CCCCC1 | 0% | -4% | i | i | 18µM*
COc1cc2c(cc1OC)CN(C(=O)c1ccc(Br)o1)CC2 | 5% | -3% | i | i | 16µM*
COC(=O)c1ccccc1NC(=O)c1ccc(=O)n(Cc2cccc(C)c2)c1 | 0% | / | i | i | 32µM*
Clc1ccc2nc(-c3ccco3)c(Cc3ccsc3)n2c1 | 17% | / | i | i | -26%
Clc1ccccc1CSc1nnc(-c2ccncc2)o1 | 7% | -5% | i | i | 10µM*
Cc1ccc(-c2onc(C)c2C)cc1S(=O)(=O)NCc1cccs1 | / | / | i | i | 16µM*
CCOC(=O)c1sc2cccc(F)c2c1S(=O)(=O)Nc1ccccc1F | / | / | i | i | 18µM*
COC(=O)CN1C(=O)CSc2ccc(S(=O)(=O)Nc3cccc(Br)c3)cc21 | / | / | i | i | -6%
N#Cc1nc(N)nc(N2CCCCC2)n1 | -9% | / | / | / | /
O=C(O)c1ccc2c(c1Nc1ccccc1)C(=O)c1ccccc1C2=O | 13µM* | -9% | i | i | -35%
CSC1=NSC2=NC(=O)/C(=C\c3coc4ccccc4c3=O)C(=N)N12 | -62% | 35µM* | i | / | -93%
CCCCOc1ccc(-c2nnc(-c3ccncc3)o2)cc1 | -6% | 4% | i | i | 20µM*
CCC(C(=O)NC1CCC(C)CC1)n1nc(C)c2sc3ccccc3c2c1=O (centres undefined) | / | / | i | i | 9%
Cc1ccc(Cn2c(C)c3cnn(CC(=O)NCCc4ccc(Cl)cc4)c(=O)c3c2C)cc1 | / | / | i | i | 6%
COC(=O)[C@@]12CCCCC3=C1N(CCC3)C(=O)[C@H]2CC(=O)NCC12CC3CC(CC(C3)C1)C2 | / | / | / | i | /
COc1ccc(-c2csc(NC(=O)CSCC(=O)Nc3cc(C)on3)n2)cc1 | 5% | -1% | i | / | 35%
O=C1C=C(c2ccc3ccccc3c2)C[C@@H](c2ccc(Cl)cc2)C1 | 12% | / | i | i | 15%
CCOC(=O)/C=C(\C)Sc1cc(=O)oc2ccccc12 | -8% | 1% | i | i | 14µM*
COc1ccc(/C(N)=N/OC(=O)C2CCCCC2)cc1 | -10% | 0% | i | i | 16µM*
CC1(Cc2cccc(C(F)(F)F)c2)C(=O)Nc2c(Cl)ccc(Cl)c21 (centres undefined) | -26% | / | i | i | -17%
Cc1ccc(/C(N)=N/OC(=O)c2ccc3ccccc3c2)cc1 | -44% | -1% | i | i | 1.3µM*
O=C(COc1ccc(Cl)cc1)c1ccc(O)cc1O | -8% | 1% | i | i | -22%
Cn1ccc2c(/C=C/c3ccc(F)cc3)cc3c(c21)C1CCC3O1 (centres undefined) | 23% | / | i | i | ?
SMILES | aSyn rescue | TSG101-PTAP inh | Abeta rescue | FUS yeast rescue | TDP-43 yeast inh
O=C(c1cc(-c2ccccc2)n[nH]1)N1CCc2c([nH]c3ccccc23)C1c1ccccn1 (centres undefined) | ? | -8% | ? | ? | 18µM*
COc1ccc(-c2ccnc3c(Br)c(C)nn23)cc1 | 0%[1.84 µM] | -5% | i | i | 11µM*
Oc1ccc(NCc2ccccc2OCc2ccc(Cl)cc2)cc1 | / | / | i | i | ?
CC(=O)ON(C(C)=O)c1ccc(/C=C2\C=Cc3ccccc32)cc1 | -16% | / | / | / | /
CCC(Cn1nnc2ccccc2c1=O)NC(=O)Nc1cccc(C)c1C (centres undefined) | / | / | i | i | -8%
O=C(Nc1ccc(Br)cc1F)c1cc2nc(-c3ccco3)cc(C(F)(F)Cl)n2n1 | / | / | i | i | 7%
CCOc1cc(CNc2ccc(O)cc2)ccc1OCc1ccc(Cl)cc1 | / | / | i | i | 35µM*
COc1ccc(Cl)cc1Cn1c(C)c(C(=O)NCc2ccc(F)cc2)sc1=O | ? | / | i | ? | 20µM*
CN(C)c1ccc(CCc2ccnc3ccccc23)cc1 | 15% | / | / | / | /
COc1cc(/C=C\C(=O)OCn2nnc3ccccc3c2=O)cc(OC)c1OC | ? | 0% | i | i | 20µM*
CCOc1ccccc1CNS(=O)(=O)c1cc(-c2onc(C)c2C)ccc1OC | / | / | i | ? | 22%
COc1ccc(C(=O)OCn2nnc3ccccc3c2=O)cc1 | ? | -3% | i | i | 18µM*
Cc1c(CCNC(=O)c2ccc(Br)o2)sc2nc(-c3ccc(Cl)cc3)nn12 | / | / | i | i | ?
COc1ccc(-c2nc3ccc(Cl)cn3c2Cc2ccccc2)cc1OC | -1% | / | i | i | 23%
COc1ccccc1-c1cc2nc(C)c(CCC(=O)NCCc3ccc(SC)cc3)c(C)n2n1 | / | / | i | i | -37%
O=C(OCC(=O)C12CC3CC(CC(C3)C1)C2)c1ccc(O)cc1 | -24% | -1% | i | i | 11µM*
O=C1OCCC1Sc1nc2cc(Cl)ccc2n1Cc1ccccc1 (centres undefined) | 1% | -3% | i | i | 35µM*
CC(C)C[C@H](NC(=O)OC(C)(C)C)c1nnc(SCC(=O)Nc2ccc(Br)cc2)o1 | -1% | -1% | i | i | 0.32µM*
COc1cc(Cl)c(NC(=O)c2cc3ccccn3n2)c(OC)c1 | / | / | i | i | ?
Cc1c(C(=O)NCc2ccccc2)sc2nc3n(c(=O)c12)CCC3 | / | / | i | i | 11%
C=CCNC(=O)Nc1ccc2c(c1)[C@@]1(CC(=O)N(CC(C)C)C1c1ccccc1)C(=O)N2C (some centres undefined) | / | / | / | i | /
CCCC(=O)c1cc(F)c(N2CCN(C(=O)OCC)CC2)cc1C | -1% | -6% | i | i | 16µM*
Cc1ccc(S(=O)(=O)NCC2CN(S(=O)(=O)c3ccc(C)cc3)c3ccccc3C(=O)N2c2ccc(F)cc2)cc1 (centres undefined) | / | / | / | 18µM* | /
